Kd data for eleven compounds are collected here from PMC5540273 (PLoS ONE, 2017).

Where only a bound is given, the exact number is not on record here.

The subject of one experiment is T1, CDC2L1.
T1 construct: gene CDK11B
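Also: kd values determined as follow-up on hits from a single-replicate KINOMEscan panel screen.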

Usually Kd stands for the free concentration of one partner at which half of the binding sites on the other are occupied at equilibrium, for simple one-to-one binding. For `O=C1NC(=O)C(c2ccc(Cl)cc2)=C1Nc1ccc(O)cc1` [SB-340867], the Kd in the experiment on CAMK1D and with CAMK1 was above 10 µM each time. With `COc1cccc(CNC(=O)NC2CCN(c3ccnc(Nc4ccc(F)cc4)n3)C2)c1` (centres unmarked) [GSK1379723], the Kd in the experiment on CAMK2G is above 10 µM. As to `CN1c2ccc(-c3ccc(C(N)=O)cc3)cc2-c2[nH]ncc2S1(=O)=O`, the dissociation constant Kd in the experiment with CAMKK1 was above 10 µM. Take `Cc1nccc(-c2c(-c3ccc(F)cc3)ncn2CCCN2CCOCC2)n1.Cl` [SB-282975]: the Kd in the experiment with CDC2L1 and in the experiment with CDK9 was above 10 µM in each case. For `Cc1c(Cn2c3ccccc3n3c(=O)cc(N4CCOCC4)nc23)cccc1C(F)(F)F` [GSK2306394], the Kd with CDC2L1 and with CDK9 was above 10 µM throughout. `CC(=O)c1c(C)c2cnc(Nc3ccn(C)n3)nc2n(C2CCCC2)c1=O`: the Kd with CDC2L2 is above 10 µM.

The compound `COC(=O)C(NC(=O)NC1CCN(c2ccnc(Nc3ccc(F)cc3)n2)C1)c1ccccc1` (centres unmarked) [GSK1379712] showed a Kd with CDK2 above 10 µM. In the experiment with CDK5, `Cc1ccc(-c2nc(Nc3ccncc3)c3ccccc3n2)s1` [GSK189015] yielded a Kd above 10 µM. `O=C(Nc1n[nH]c2nc(-c3ccco3)c(Br)cc12)C1CCN(Cc2ccccc2)C1.O=C(O)[C@H](O)[C@@H](O)C(=O)O` (centres unmarked) [SB-742034] yielded a Kd in the experiment with CDK7 of 1.1 µM.

Compound `Nc1cccc(-c2ccc3c(N)n[nH]c3c2)n1` [GSK2192730] came in with a Kd in the experiment on CDK7 above 10 µM. In turn, `Cc1cnc(N)c(/C=C/c2cncc(C(=O)NCCc3ccc(Cl)cc3Cl)c2)c1.Cl` [GSK190937] came in with a Kd in the experiment with CDK8 of 1.1 µM.
